Source: PubChem BioAssay
Calls of active or inactive are those of the source.

Tests used:
[1] = compounds binding Alexa647 anti-His antibody – biochemical, small-molecule microarray, 635 nm fluorescence, artefact control for SMM control protein annotation, primary screen (AID 1128); conditions: higher = more signal;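 note: score merges feature fluorescence with signal-to-noise for each printed compound spot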
[2] = system: Human papillomavirus type 1a E7 protein (residues 1-88); assay: HPV1a E7 small-molecule binders, primary screen, biochemical, small-molecule microarray, residues 1-88, 635 nm (AID 1129); conditions: small-molecule microarray binding, fluorescence 635 nm; higher = more signal
[3] = target: Focal adhesion kinase 1 (Homo sapiens) (UniProt Q05397); assay: PTK2 protein binding on printed compound slides – biochemical, small-molecule microarray, 635/667 nm fluorescence, BSA, DTT, primary screen (AID 1130); conditions: 635 nm fluorescence, higher = more signal;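 note: composite of spot emission at 667 nm and signal to noise over triplicate slides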
Sequence of Focal adhesion kinase 1 (Homo sapiens) (Q05397 whole entry, looked up): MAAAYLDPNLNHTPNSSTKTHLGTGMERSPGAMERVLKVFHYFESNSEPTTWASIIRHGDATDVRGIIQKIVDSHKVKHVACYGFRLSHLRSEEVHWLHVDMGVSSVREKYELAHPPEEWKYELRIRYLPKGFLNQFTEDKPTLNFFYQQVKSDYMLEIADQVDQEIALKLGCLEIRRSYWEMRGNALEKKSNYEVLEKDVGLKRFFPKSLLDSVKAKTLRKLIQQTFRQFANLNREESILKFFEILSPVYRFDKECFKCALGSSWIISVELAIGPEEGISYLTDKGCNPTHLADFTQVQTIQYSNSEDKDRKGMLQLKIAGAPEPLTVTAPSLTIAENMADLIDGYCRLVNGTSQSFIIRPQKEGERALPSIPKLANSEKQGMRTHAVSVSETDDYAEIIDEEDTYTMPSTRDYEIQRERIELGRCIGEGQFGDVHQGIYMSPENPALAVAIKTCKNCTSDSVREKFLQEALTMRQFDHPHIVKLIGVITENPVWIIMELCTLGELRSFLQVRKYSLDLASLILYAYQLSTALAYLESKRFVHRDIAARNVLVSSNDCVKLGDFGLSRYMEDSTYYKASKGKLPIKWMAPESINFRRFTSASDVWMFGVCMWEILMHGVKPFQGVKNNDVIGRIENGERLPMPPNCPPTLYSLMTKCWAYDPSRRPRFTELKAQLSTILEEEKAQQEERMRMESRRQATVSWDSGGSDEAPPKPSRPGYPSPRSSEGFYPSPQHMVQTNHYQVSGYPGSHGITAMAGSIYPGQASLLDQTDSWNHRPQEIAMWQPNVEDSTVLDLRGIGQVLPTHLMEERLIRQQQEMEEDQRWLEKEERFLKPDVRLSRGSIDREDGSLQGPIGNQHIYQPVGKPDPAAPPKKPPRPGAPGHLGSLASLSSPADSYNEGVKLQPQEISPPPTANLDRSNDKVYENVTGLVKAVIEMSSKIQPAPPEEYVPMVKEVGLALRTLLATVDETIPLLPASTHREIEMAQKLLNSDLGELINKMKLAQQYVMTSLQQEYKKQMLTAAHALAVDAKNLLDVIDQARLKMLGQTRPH

[4] = system: Fibrinogen (Alexa647-labelled); assay: Alexa647-fibrinogen binding to printed small molecules – biochemical, small-molecule microarray, 635/667 nm fluorescence, artefact control for SMM control-protein annotation, profiling panel (AID 1131); conditions: fibrinogen-A647 binding fluorescence, higher = more signal;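 note: z-score merges 667 nm fluorescence with per-spot signal-to-noise over triplicate slides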
[5] = target: Follistatin (Homo sapiens) (UniProt P19883); assay: FST protein binding to printed compounds – biochemical, small-molecule microarray, 635/667 nm fluorescence, primary screen (AID 1132); conditions: 635 nm fluorescence, higher = more signal
Sequence of Follistatin (Homo sapiens) (P19883 whole entry, looked up): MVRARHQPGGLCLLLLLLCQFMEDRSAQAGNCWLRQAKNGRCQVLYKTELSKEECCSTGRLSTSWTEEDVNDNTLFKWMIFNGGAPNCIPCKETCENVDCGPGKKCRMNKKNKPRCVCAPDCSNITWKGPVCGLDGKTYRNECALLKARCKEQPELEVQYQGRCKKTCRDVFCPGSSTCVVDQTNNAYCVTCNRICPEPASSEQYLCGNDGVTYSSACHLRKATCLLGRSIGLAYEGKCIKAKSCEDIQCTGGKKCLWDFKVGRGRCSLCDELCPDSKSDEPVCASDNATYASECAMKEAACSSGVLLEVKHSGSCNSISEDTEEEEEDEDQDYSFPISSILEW

[6] = target: Fibroblast growth factor 2 (Homo sapiens) (UniProt P09038); assay: basic fibroblast growth factor binding to printed compounds – biochemical, small-molecule microarray, 635/667 nm fluorescence, primary screen (AID 1133); conditions: FGF2, fluorescence 635/667, higher = more signal
Sequence of Fibroblast growth factor 2 (Homo sapiens) (P09038 whole entry, looked up): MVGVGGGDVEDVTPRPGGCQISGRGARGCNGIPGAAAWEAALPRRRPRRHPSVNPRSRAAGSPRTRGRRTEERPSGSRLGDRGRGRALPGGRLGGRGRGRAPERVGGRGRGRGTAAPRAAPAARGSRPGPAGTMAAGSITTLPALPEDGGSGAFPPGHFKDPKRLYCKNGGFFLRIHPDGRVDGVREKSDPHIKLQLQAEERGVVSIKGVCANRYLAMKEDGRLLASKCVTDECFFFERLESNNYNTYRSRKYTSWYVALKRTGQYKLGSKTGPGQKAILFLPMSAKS

[7] = JC-1 mitochondrial potential readout, lung cancer cells – cell-based, A549, JC-1 fluorescence, basal, 24 h, 100 nL, profiling panel (AID 1138); conditions: higher = more signal;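 note: A549 lung adenocarcinoma cells under basal conditions with no added stimulus; test concentration not given here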
[8] = system: Lefty1; assay: Lefty1 protein binding to printed compounds – biochemical, small-molecule microarray, 635/667 nm fluorescence, primary screen (AID 1139); conditions: fluorescence 635/667, higher = more signal
[9] = system: wheat germ agglutinin (Triticum aestivum), Alexa647-labelled; assay: Alexa647-WGA lectin binding to printed small molecules – biochemical, small-molecule microarray, 635/667 nm fluorescence, artefact control for SMM control-protein annotation, profiling panel (AID 1140); conditions: WGA-A647 binding, 635 nm fluorescence, higher = more signal;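 note: score merges 667 nm feature emission with signal to noise over triplicate slides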
[10] = target: Luciferin 4-monooxygenase (Photinus pyralis) (UniProt P08659); assay: inhibition of purified Photinus pyralis luciferase – biochemical, luminescence, purified enzyme, 2006 set, primary screen (AID 1141); conditions: purified firefly luciferase, SteadyGlo luminescence, 30 min; higher = more signal, called active from +8 up or from −8 down;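 note: cell-free assay with purified firefly luciferase at 100 ng per well in PBS; test concentration not given here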
Sequence of Luciferin 4-monooxygenase (Photinus pyralis) (P08659 whole entry, looked up): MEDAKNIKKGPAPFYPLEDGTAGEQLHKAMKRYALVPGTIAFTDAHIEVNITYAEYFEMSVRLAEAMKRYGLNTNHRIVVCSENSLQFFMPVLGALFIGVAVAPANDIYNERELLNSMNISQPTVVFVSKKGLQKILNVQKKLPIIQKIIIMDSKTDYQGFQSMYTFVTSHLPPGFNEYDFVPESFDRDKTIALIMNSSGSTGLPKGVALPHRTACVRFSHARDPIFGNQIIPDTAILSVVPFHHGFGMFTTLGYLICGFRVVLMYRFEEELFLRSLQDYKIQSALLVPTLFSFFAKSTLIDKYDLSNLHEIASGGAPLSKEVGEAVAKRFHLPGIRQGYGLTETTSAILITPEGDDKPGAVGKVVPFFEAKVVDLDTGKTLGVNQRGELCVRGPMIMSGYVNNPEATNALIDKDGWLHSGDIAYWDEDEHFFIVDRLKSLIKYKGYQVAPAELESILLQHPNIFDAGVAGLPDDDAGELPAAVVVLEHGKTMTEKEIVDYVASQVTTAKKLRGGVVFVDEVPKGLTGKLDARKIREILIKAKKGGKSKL

SMILES	composite z-score [1]	composite z-score [2]	composite z-score [3]	composite z-score [4]	composite z-score [5]	composite z-score [6]	z-score [7]	composite z-score [8]	composite z-score [9]	z-score [10]
O=C(N1CCOCC1)[C@@]1(CCS(=O)(=O)c2ccccc2)N=C(c2ccc(OCCCO)cc2)O[C@H]1c1ccccc1	3.23	1.25	0.919	1	1.25	0.162	0.584	-0.415	1.29	-0.0763 (inactive)
COc1cc2c(cc1OC)CN(C(=O)[C@@H]1[C@H]3C(=O)O[C@H](c4ccccc4)[C@H](c4ccccc4)N3[C@H](c3ccc(O)cc3)[C@@]13C(=O)Nc1ccc(C#CCCO)cc13)CC2	0.388	0.989	0.584	0.876	1.11	1.24	-1.2	0.945	0.7	0.372 (inactive)
COc1ccc(CCNC(=O)[C@@]2(Cc3ccccc3I)c3ccccc3C(=O)N(Cc3ccccc3Cl)[C@H]2c2ccc(CO)cc2)cc1	0.0199	0.899	0.196	0.0632	0.0376	0.0031	0.311	-0.321	0.0638	-0.0513 (inactive)
O=C1[C@@H]2[C@@H](CC(COc3ccccc3)=C3[C@@H](CCc4ccccc4)OB(O)C[C@@H]32)C(=O)N1Cc1ccccc1	-0.147	0.871	0.034	0.0907	0.445	0.161	1.83	0.212	0.344	-1.06 (inactive)
C[C@]1(C(=O)O)c2ccccc2C(=O)N(Cc2ccc(OC(F)(F)F)cc2)[C@H]1c1ccc(CO)cc1	1.1	0.409	0.609	0.0748	-0.156	-0.381	0.447	-0.685	0.596	0.0795 (inactive)
COC(=O)[C@@]1(Cc2ccc(OC)cc2)[C@H]2c3cc(C(=O)N4CCCC4)n(Cc4ccc(OC(F)(F)F)cc4)c3C[C@H]2CN1C(=O)c1ccccc1	1.36	-0.376	-0.438	1	0.451	-0.702	0.691	-0.683	1.09	2.03 (inactive)
NC(=O)NCC#Cc1ccc2c(c1)[C@]1(C(=O)N2)[C@H](C(=O)N2CCN(c3ncccn3)CC2)[C@H]2C(=O)O[C@H](c3ccccc3)[C@H](c3ccccc3)N2[C@@H]1c1ccc(OCCO)cc1	0.0543	0.805	0.0827	0.717	1.33	0.517	-1.18	0.406	0.276	-0.437 (inactive)
CC(C)C(=C=CC[C@@H](O)c1cccc(OCCO)c1)C[C@@H](O)c1ccccn1	1.39	-0.0234	0.0046	-1.15	0.484	-0.0241	0.386	0.402	0.782	0.179 (inactive)
CCCCNC(=O)c1ccc(C#C[Si](C(C)C)(C(C)C)C(C)C)c(OC(C)=O)c1	0.823	1.13	0.124	0.598	1.15	0.883	-2.05	1.01	1.08	0.683 (inactive)
CN(C)C(=O)[C@]1(CCS(=O)(=O)c2ccccc2)N=C(c2ccc(OCCCO)cc2)O[C@@H]1c1ccccc1	1.57	1.26	1.23	1	1.29	0.345	0.17	0.476	-0.0414	0.396 (inactive)
C=C[C@@H](C)[C@H](O)c1ccc(OCCO)cc1	0.0123	-0.535	-0.232	-1.82	-0.808	-0.994	0.41	-1.19	-0.858	-15.8 (active)
O=C(NCCN1CCOCC1)[C@@H]1c2ccccc2C(=O)N(Cc2ccccc2)[C@H]1c1ccc(CO)cc1	-0.87	-0.611	-0.668	0.143	0.321	-0.447	0.829	-0.665	-0.3	1.36 (inactive)
[N-]=[N+]=Nc1ccccc1C[C@]1(C(=O)O)N=C(c2ccc(OCCCO)cc2)O[C@H]1c1ccccc1N=[N+]=[N-]	1.45	1.21	0.507	0.986	0.945	0.0923	0.64	-0.676	1.25	-5.36 (inactive)
C=CCN1C(=O)[C@]2(O[C@H](CCO)[C@@H]([Si](C)(C)c3ccc(OC)cc3)[C@@H]2C)c2cc(N3C(=O)COc4ccccc43)ccc21	1.3	0.853	0.179	0.55	0.618	0.405	-1.46	0.465	0.441	-0.401 (inactive)
